PubChem BioAssay (NCATS)
Where “and” joins values, the source holds several entries; their conditions need not be identical. Equal values may be shown once. Records with an inconclusive call do not appear. Calls of active or inactive are those of the source. The call rests on the fitted dose curve; in most records, active means well fitted cell-killing curve with a large enough effect; inconclusive means small, poorly fitted or top-dose-only effect, or effect the other way; inactive means flat fitted curve, though single readings scatter.

Experiment: qHTS assay for cell viability of HEK293 cells (AID 743288); further: nearly all actives have a fitted effect of over 50% in size
Details: ATP luminescence (CellTiter-Glo), 18 h, hits give low values
Outline: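 ATP luminescence (CellTiter-Glo) reports metabolically competent cell number after parental HEK293 cells, 2,000/well, were treated with DMSO-dissolved compounds for 18 h at 37 C; reagent incubation 30 min, room temperature.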
On the % scale 0 is the no-effect control and ±100 the full control effect.

Compound | max response
CCCCCCCC/C=C\CCCCCCCC(=O)OC[C@@H](O)[C@H]1OC[C@H](O)[C@H]1O | -9.48% (inactive)
C=Cc1ccccc1 | 4.36% (inactive) and 2.49% (inactive)
O=C(O)CC(O)(CC(=O)O)C(=O)O | -6.07% (inactive) and -4.96% (inactive) and -7.26% (inactive)
CN(C)Cc1ccccc1 | 0.0798% (inactive)
CCCCCCCCCC(=O)O | -4.02% (inactive) and 2.71% (inactive)
COC(C)=O | -4.96% (inactive)

Experiment: qHTS assay for cell viability of the p53RE-bla HCT-116 cell line (AID 743292); further: nearly all actives have a fitted effect of over 55% in size
Details: p53RE-bla HCT-116 viability, ATP luminescence, 16 h; series mostly up to 95 µM
Outline: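 ATP-based luminescence, 16 h compound exposure at 37 C, p53RE-bla HCT-116 cells at 4,000/well.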

Compound | outcome
CCCCCCCC/C=C\CCCCCCCC(=O)OC[C@@H](O)[C@H]1OC[C@H](O)[C@H]1O | inactive
C=Cc1ccccc1 | inactive
O=C(O)CC(O)(CC(=O)O)C(=O)O | inactive
CN(C)Cc1ccccc1 | inactive
CC(=O)S[C@@H]1CC2=CC(=O)CC[C@]2(C)[C@H]2CC[C@@]3(C)[C@@H](CC[C@@]34CCC(=O)O4)[C@H]12 | inactive
CCCCCCCCCC(=O)O | inactive
COC(C)=O | inactive
